Only a selection was taken, and hits are over-represented in it overall.
DUX4 inh: inhibitors of DUX4-driven ZSCAN4 reporter expression, primary screen, 293T cells, Gaussia and Italica luciferase; 293T-iDUX4 ZSCAN4-Gaussia luciferase reporter, 24 h; active compounds read low; activity change, negative = inhibition, % (concentration not given with the values); 37,000 tested, 0.8% active; AID 1224904, 2016;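 active = mean inhibition of at least 10% in the main channel, exceeding the control channel by a set limit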
Large screens that a line does not name were inactive; ! = a repeat was not active.

COc1cccc(-c2ccc(C3[C@@H]4CN(C(=O)C5CCOCC5)C[C@H]3N4)cc2)c1 (stereo partly drawn)	none
COc1ccccc1CNC(=O)C[C@@H]1C[C@@H]2c3cc(NC(=O)CN(C)C)ccc3O[C@@H]2[C@@H](CO)O1	none
CS(=O)(=O)N1C[C@@H](O)COC[C@H]2O[C@@H](CC(=O)NC3Cc4ccccc4C3)CC[C@@H]21	none
O=C(c1ccc2c(c1)OCO2)N1CC[C@@H]2[C@H]1c1cc(-c3ccccc3)ccc1N[C@@H]2CO	none
C[C@@H]1CN([C@@H](C)CO)C(=O)c2ccccc2-c2ccccc2CO[C@@H]1CN(C)Cc1cccc(C(F)(F)F)c1	DUX4 inh -63
CN1[C@H](C(=O)NCC(F)(F)F)[C@@H](CO)[C@@H]2Cn3c(ccc(-c4ccccc4F)c3=O)[C@@H]21	none
COCC(=O)N1CC[C@H]2[C@H](CO)Nc3ccc(-c4ccc(C#N)cc4)cc3[C@H]21	none
CC(C)NC(=O)N1CC(=O)N2[C@H](C1)[C@H](c1ccc(C#CCN(C)C)cc1)[C@@H]2CO	none
CCCNC(=O)N1CC2(CN(C)C2)c2c([nH]c3cc(OC)ccc23)[C@H]1CO	none
COc1ccccc1CNC(=O)C[C@H]1C[C@H]2c3cc(NC(=O)Cc4ccncc4)ccc3O[C@H]2[C@H](CO)O1	DUX4 inh -34.4
COc1ccc2c3c(n(C)c2c1)[C@H](CO)N(C)CC31CN(C(=O)c2cccnc2)C1	none
N#Cc1cccc(-c2ccc3c(c2)[C@@H]2[C@@H](CCN2S(=O)(=O)c2ccccc2)[C@@H](CO)N3)c1	none
COc1ccccc1C#Cc1ccc([C@H]2[C@H](CO)N3CCCCN(CCC(F)(F)F)C[C@@H]23)cc1	DUX4 inh -61
O=C(C1CCOCC1)N1[C@@H](CO)[C@H](c2ccccc2)C12CN(CCC(F)(F)F)C2	none
OC[C@@H]1[C@H](c2ccc(-c3cccc(F)c3)cc2)[C@@H]2CN(CCC(F)(F)F)CCCCN12	none
COc1ccccc1C#Cc1ccc2c(c1)[C@H]1[C@H](CCN1C(=O)CN1CCOCC1)[C@@H](CO)N2	none
C[C@H](CO)N1C[C@H](C)[C@@H](CN(C)Cc2ccc3c(c2)OCO3)OCc2ccccc2-c2ccccc2C1=O	none
OC[C@H]1[C@H](c2ccc(C#CC3(O)CCCC3)cc2)[C@@H]2CN(Cc3ccncc3)CCCCN12	none
CC(C)NC(=O)N(C)C[C@@H]1OCCCC[C@H](C)Oc2ccc(NS(C)(=O)=O)cc2C(=O)N([C@H](C)CO)C[C@@H]1C	none
C[C@@H]1CN([C@@H](C)CO)C(=O)c2ccccc2-c2ccccc2CO[C@@H]1CN(C)Cc1ccc(O)cc1	none
C[C@H](CO)N1C[C@H](C)[C@H](CN(C)Cc2ccc(C(=O)Nc3ccccc3N)cc2)OCCCC[C@H](C)Oc2ccc(N(C)C)cc2C1=O	none
COCC(=O)N1C[C@H]2[C@@H](c3ccccc31)[C@@H](CO)N2Cc1ccc(OC)cc1	none
COCC(=O)N1CCC2(CC1)CN(Cc1cccc(Cl)c1)[C@H](CO)c1[nH]c3cc(OC)ccc3c12	none
C[C@@H]1CN([C@@H](C)CO)S(=O)(=O)c2ccc(-c3ccc(C#N)cc3)cc2O[C@@H]1CN(C)Cc1cccc(F)c1	none
O=C(C[C@H]1C[C@@H]2c3cc(NC(=O)Cc4ccncc4)ccc3O[C@@H]2[C@H](CO)O1)NCc1ccc(-c2ccccc2)cc1	none
O=C(Cc1ccccc1)N1CC[C@@H]2[C@H]1c1cc(-c3ccc(F)cc3)ccc1N[C@@H]2CO	DUX4 inh -24
O=C(c1ccccc1)N1CC[C@@H]2[C@H](CO)Nc3ccc(C#Cc4cccc(F)c4)cc3[C@@H]21	DUX4 inh -40
CCCNC(=O)N1CC2(CN(Cc3ccc(F)cc3)C2)c2c([nH]c3cc(OC)ccc23)[C@@H]1CO	DUX4 inh -37.4
O=C(c1ccccc1F)N1CC[C@@H]2[C@@H](CO)Nc3ccc(C#Cc4ccccc4F)cc3[C@@H]21	none
COCC(=O)N1CC[C@@H]2[C@H]1c1cc(C#Cc3ccc(OC)cc3)ccc1N[C@@H]2CO	DUX4 inh -18
CC(=O)N1[C@H](CO)[C@H](c2ccc(-c3ccc(C#N)cc3)cc2)C12CN(C(=O)C1CC1)C2	none
COCCNC(=O)C[C@H]1C[C@@H]2c3cc(NC(=O)Nc4ccc(C(F)(F)F)cc4)ccc3O[C@@H]2[C@@H](CO)O1	none
O=C(CN1CCOCC1)N1CC[C@H]2[C@H](CO)Nc3ccc(-c4ccccc4)cc3[C@H]21	none
C(=C\c1ccc(C2[C@@H]3CN(Cc4nccs4)C[C@H]2N3)cc1)/c1ccccc1 (stereo partly drawn)	DUX4 inh -32!
COc1cccc(-c2ccc(C3[C@@H]4CN(S(=O)(=O)c5cn(C)cn5)C[C@H]3N4)cc2)c1 (stereo partly drawn)	DUX4 inh -34!
COCC(=O)N1CC[C@@H]2[C@H](CO)Nc3ccc(-c4ccc(C(=O)N(C)C)cc4)cc3[C@@H]21	none
COc1ccc(S(=O)(=O)N(C)C[C@@H]2Oc3ccc(NC(=O)NC4CCCCC4)cc3CC(=O)N([C@H](C)CO)C[C@@H]2C)cc1	none
C[C@@H]1CCCCO[C@@H](CN(C)C(=O)CCCN(C)C)[C@H](C)CN([C@@H](C)CO)C(=O)c2cc(NC(=O)c3ccccc3)ccc2O1	none
CCNC(=O)C[C@H]1CC[C@H]2[C@@H](COC[C@H](O)CN2C(=O)c2ccccn2)O1	none
C[C@H](CO)N1C[C@H](C)[C@@H](CN(C)Cc2ccc(F)cc2)OCc2ccccc2-c2ccccc2C1=O	none
C[C@H](CO)N1C[C@H](C)[C@@H](CN(C)Cc2cccc(C(F)(F)F)c2)OCc2ccccc2-c2ccccc2C1=O	DUX4 inh -42
CCS(=O)(=O)N1[C@H](C#N)[C@@H](c2ccc(C#CC(C)C)cc2)[C@@H]1CO	none
O=C(c1cccnc1)N1C[C@@H]2N[C@H](C1)C2c1ccc(-c2ccccc2)cc1 (stereo partly drawn)	none
CO[C@H]1CN(C)C(=O)c2ccc(NC(=O)Nc3cc(F)ccc3F)cc2OC[C@@H](C)N(C(=O)c2ccccn2)C[C@H]1C	none
COc1ccc2c3c([nH]c2c1)[C@@H](CO)N(Cc1ccccc1Cl)CC31CCN(C(=O)C2CC2)CC1	DUX4 inh -20.8
O=C(Cc1ccncc1)NCC[C@H]1CC[C@@H](NS(=O)(=O)c2ccccc2Cl)[C@@H](CO)O1	none
N#C[C@H]1N[C@@H](CO)[C@@H]1c1ccc(C#Cc2ccccc2F)cc1	none
CCCNC(=O)N1CC2(C1)CN(Cc1ccc(F)cc1)[C@@H](CO)c1[nH]c3cc(OC)ccc3c12	none
CCC(=O)N1CC2(C1)[C@@H](c1ccc(-c3ccc(F)cc3)cc1)[C@H](CO)N2S(C)(=O)=O	none
O=C(C[C@@H]1CC[C@@H](NC(=O)C2CCOCC2)[C@H](CO)O1)Nc1nccs1	none
OC[C@@H]1[C@@H](c2ccc(-c3cccc(F)c3)cc2)[C@H]2CN(Cc3cncnc3)CCCCN12	none
CN(C)C(=O)c1cccc(-c2ccc(C3[C@@H]4CN(Cc5ccccc5F)C[C@H]3N4)cc2)c1 (stereo partly drawn)	DUX4 inh -18!
O=C(C[C@H]1C[C@H]2c3cc(NC(=O)c4cccnc4)ccc3O[C@H]2[C@@H](CO)O1)NCc1ccccn1	none
C[C@@H](NC(=O)C[C@H]1CC[C@H]2[C@@H](COc3ccc(NC(=O)C4CCOCC4)cc3C(=O)N2C)O1)c1ccccc1	none
CC(C)c1cccc(NC(=O)C[C@H]2CC[C@H]3[C@@H](COc4ccc(NS(=O)(=O)c5ccccc5Cl)cc4C(=O)N3C)O2)c1	none
C/C=C/c1ccc(C2[C@@H]3CN(S(=O)(=O)c4ccc(C)cc4)C[C@H]2N3)cc1 (stereo partly drawn)	none
C[C@@H]1CN([C@@H](C)CO)C(=O)c2ccccc2-c2ccccc2CO[C@@H]1CN(C)C(=O)Nc1ccc(F)cc1	none

Compound activity: PubChem, Broad Institute
